In PubChem BioAssay AID626 (Vanderbilt High Throughput Screening Facility, 2007):
The whole screen tested about 64,000 compounds, of which about 1,900 (3%) were called active.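 How the source made its calls: active means fluorescence rise, raw or as B-score row- and column-corrected plate score, outside the 99.7% band of its plate's samples, either direction; inactive means the rest.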 Only a selection was taken, and actives are over-represented in it overall.

System: Muscarinic acetylcholine receptor M1
Assay: M1 muscarinic receptor agonists, primary screen, CHO-M1 cells, Fluo-4 calcium, agonist mode (AID 626)
Details: Fluo-4 calcium fluorescence, at 10 µM, stronger effect = higher value

B-score, active:
Cc1nn2c(c1-c1ccccc1)N=C(c1ccco1)CC2c1ccccc1 (centres undefined) 5.88
O=C(Nc1ccccc1N1CCN(C(=O)c2ccccc2)CC1)c1ccc2c(c1)OCO2 2.96
CCN(CC)c1ccc2oc(=O)c(C)nc2c1 19.1
COC(=O)c1ccc(CSc2nc3ccccc3c(=O)n2-c2cccc(OC)c2)o1 3.63
CCOc1nc(-c2ccc(OC)cc2)ccc1-c1noc(-c2cc(OC)c(OC)c(OC)c2)n1 9.6
CCN(CC)c1ccc2cc(C(=O)O)c(=O)oc2c1 17.2
O=C(NCc1ccccn1)c1ccc2nc(-c3ccco3)c(-c3ccco3)nc2c1 3.06
COc1ccccc1N1CCN(C(=O)c2cn(-c3ccccc3)nc2-c2cccnc2)CC1 5.33
CCOC(=O)c1cc2n(c1N)-c1ccccc1C2=O 145
O=C(CSc1nc2ccccc2o1)N1CCN(c2ccc(Cl)cc2)CC1 20.1
COc1ccc(CCNC(=O)c2ccco2)cc1 78.9
COc1ccc(NC(=O)C2CCCN(S(=O)(=O)c3cccc4cccnc34)C2)cc1OC (centres undefined) 4.34
COc1ncnc2c1N=C1CC(C)(C)CC(N)=C1S2 39.7
O=C(c1cccc(C(=O)N2CCN(c3ccc(F)cc3)CC2)c1)N1CCN(c2ccc(F)cc2)CC1 3.5
COc1ccccc1NC1=NC(c2ccc(Cl)cc2)N=C(N)N1 (centres undefined) 2.75
CCOC(=O)C1CCCN(Cc2nc(N)nc(Nc3ccc(C)cc3)n2)C1 (centres undefined) 35.2
CCCC(=O)Nc1cccc(-c2cn3ccsc3n2)c1 -2.92
O=C(CSCc1cccs1)N1CCCC1 4.57
Cc1cccn2c(=O)c3cc(C#N)c(=NC(=O)c4cccnc4)n(CC4CCCO4)c3nc12 (centres undefined) 37.8

B-score, inactive:
CC1=NCCN1S(=O)(=O)c1ccc(Br)c(C)c1 0.66
COc1cc(OC)cc(C(=O)NCCSCc2ccco2)c1 -0.317
Cc1ccc(C(=O)Nc2ccccc2C(=O)NC2CCCCC2)cc1S(=O)(=O)N1CCOCC1 -0.515
O=C(CCSc1ccccc1)NCCSc1ccccn1 -0.157
CCOC(=O)N1CCC(C(N)=O)CC1 -0.221
O=C(Nc1cc(N2CCOCC2)ncn1)NC1(C(F)(F)F)Oc2ccc(Cl)cc2O1 (centres undefined) 0.249
CCC(Oc1ccccc1)C(=O)NCc1cccnc1 (centres undefined) -0.899
COc1ccc(S(=O)(=O)N2CCCCC2)cc1Br -0.037
Cc1noc(C)c1CSc1nc2cc(S(=O)(=O)N3CCOCC3)ccc2o1 -0.0272
CN1C(C)(C)CC(NC(=O)CCC(=O)NC2CC(C)(C)N(C)C(C)(C)C2)CC1(C)C -0.271
O=C(O)c1ccc(COc2c(F)c(F)cc(F)c2F)o1 0.494
CCOc1ccc(NC(=O)Nc2cc(C)on2)cc1 -2.11
COc1ccccc1NC(=O)C1=C(C)NC2=C(C(=O)CCC2)C1c1ccc(C)o1 (centres undefined) -0.692
CCCC(=O)NC(C)C(c1cccs1)N1CCN(c2ccccc2)CC1 (centres undefined) -0.223
O=C(O)CCC(=O)NCc1ccc2[nH]c3c(c2c1)CCCC3 1.3
O=C(Nc1nn(Cc2ccccc2F)cc1Br)c1cccs1 -0.416
O=C(CN1CCOCC1)Nc1ccc(NC(=O)CN2CCOCC2)c(Cl)c1 -0.0117
COC(=O)c1cn(CC(=O)NCc2cccs2)c2ccccc12 -0.913
CCCc1cc(=O)[nH]c(SCC(=O)OCc2ccccc2)n1 -0.24
Cc1nc2c(c(=O)n1Cc1ccco1)c1nc3ccccc3nc1n2Cc1ccccc1 -1.33
O=S(=O)(CCc1nc2ccccc2o1)c1ccc(Cl)cc1 0.134
Cn1c(C(=O)NCCCN2CCN(c3cccc(Cl)c3)CC2)cc2c(=O)n(C)c3ccccc3c21 -1.68
N#CCCN1CCN(S(=O)(=O)c2ccc(S(=O)(=O)NC3CC3)cc2)CC1 0.386
COC(=O)Cn1cc(C(=O)c2cccs2)c2ccccc21 -0.298
CCOC(=O)C1CCCN(C(=O)c2cncc(Br)c2)C1 (centres undefined) -0.115
CCOc1cccc(=O)c2c(C)n(CC3CCCO3)c(C)c12 (centres undefined) -0.504
Cc1nc(CNS(=O)(=O)c2cccnc2)cs1 0.163
Cc1cc(OCCN2CCCC2)ccc1C(C)C -1.57
O=C(c1ccco1)N(Cc1nc2ccccc2c(=O)[nH]1)C1CCCC1 1.19
CCSc1nc(C)nc2c1oc1ccccc12 0.362
COc1cccc(N2CC(C(=O)Nc3c(C)cccc3C)CC2=O)c1 (centres undefined) -0.0783
COc1ccc2c(c1)C=CC1(O2)N(CCO)c2ccccc2C1(C)C (centres undefined) 0.737
Cn1c(=O)[nH]c(=O)c2c1nc(NCCCn1ccnc1)n2Cc1cccc(Br)c1 0.757
Cc1ccc(F)cc1NC(=O)c1ccc2c(c1)OCO2 0.368
COc1ccc(-c2nn(-c3ccccc3)cc2C(=O)Nc2nc(CC(C)=O)ns2)cc1 0.649
O=c1c2ccccc2nc(CSc2nnnn2-c2ccccc2)n1-c1ccccc1 -1.38
CC1(C)CC(=O)C(C=NCCC2=CCCCC2)=C(O)C1 0.836
COc1ccccc1-n1nnnc1S(=O)(=O)Cc1ccc(Cl)cc1 0.986
O=C(CNS(=O)(=O)c1ccc(Br)s1)NCc1ccc2c(c1)OCO2 -0.057
COc1ccc(OC)c(S(=O)(=O)Nc2ccccc2F)c1 -0.55
CCOc1ccc(S(=O)(=O)N(CC(=O)O)c2ccccc2)cc1 0.254
CCOc1ccc2[nH]c(=O)c(CN(Cc3nnnn3CCc3ccccc3)CC3CCCO3)cc2c1 (centres undefined) 1.96
Cc1cccn2c(=O)c3cc(C(=O)NCc4ccccn4)n(C)c3nc12 -0.541
COCCNC(=O)C(c1ccc(C)o1)N(Cc1ccccc1)C(=O)Cn1nnc2ccccc21 (centres undefined) -0.295
O=C(Nc1ccccc1C(=O)N1CCOCC1)C1CCC(=O)N1C1CCCC1 (centres undefined) 0.307
CCOc1cccc(-n2nnnc2-c2ccc(OC)cc2)c1 -0.152
COc1cc2c(cc1OC)C(c1ccc(C)o1)CC(=O)N2 (centres undefined) 0.00289
COc1cc2c(cc1NC(=O)CN1CCN(S(=O)(=O)c3ccc(F)cc3)CC1)oc1ccccc12 -1.04
COc1ccc(-c2cn3ccsc3n2)cc1 0.708
O=C(CC(Cc1ccccc1)C(=O)O)NCCc1ccc2c(c1)OCO2 (centres undefined) -0.0151
CCOCCCNC(=O)Cc1cc(=O)[nH]c(=O)[nH]1 -0.622
CCCN(CCC)CCNC(=O)c1cc2c(C)nc3ccccc3c2o1 -0.845
O=C(c1cn(-c2ccccc2)nc1-c1cccnc1)N1CCCCC1 0.178
CCCCn1c(SCC(=O)NCCc2ccc(OC)c(OC)c2)nc2c1c(=O)n(C)c(=O)n2C 0.299
CC(=O)Nc1ccc(S(=O)(=O)NCCc2ccccc2)cc1 -0.0675
Cc1ccc(-c2c3c(=O)n(C)c(=O)n(C)c3cn2-c2ccccc2O)cc1 0.252
CCC(C)(C)n1nnnc1C(c1cccs1)N1CCN(Cc2ccccc2)CC1 (centres undefined) 0.516
CCCCCNC(=O)Cc1ccc(OC)cc1 1.29
Cc1ccc(NC(=O)CCN2CCc3ccccc3C2)cc1 -0.165
O=C1CC(c2ccccc2)CC(O)=C1C=NCCN1CCOCC1 (centres undefined) -1.61
OCCCN1c2ccccc2Nc2nnc(-c3ccccc3)cc21 2.37
O=C(c1ccco1)N1CCN(CC(=O)N(C2CCCCC2)C2CCS(=O)(=O)C2)CC1 (centres undefined) 1.21
COc1ccc(Cn2nnc3c(=O)[nH]c(C4CCN(C(=O)c5ccccc5Cl)CC4)nc32)cc1 -0.0421
Cc1ccc(N2CCN(S(=O)(=O)c3ccc(F)cc3)CC2)c(C)c1 1.76
COCCn1c(-c2ccc(OC)c(OC)c2)nc2ccccc21 0.157
Cc1nc2cc(S(=O)(=O)C(F)(F)F)ccc2s1 0.0196
CCn1c(Cc2ccccc2)nnc1SCC(=O)Nc1ccccc1 -0.0339
O=C(OCC(=O)c1cccs1)C1=COCCO1 -0.115
CC(=O)N1CCN(C(=O)Nc2cccc(C(F)(F)F)c2)CC1 1.54
O=C(Nc1ccc2c(c1)OCCO2)c1ccncc1 -0.637
O=C(c1cc(-c2cccs2)on1)N1CCCCC1 1.09
c1cnc(NC2C3CC4CC(C3)CC2C4)nc1 (centres undefined) 2.24
CCOC(=O)c1c(C)[nH]c(C(=O)NCc2ccccc2OC)c1C 0.0421
COC(=O)c1cn(-c2ccccc2)nc1-c1cccnc1 -1.56
COc1ccc(NC(C)=O)cc1NC(=O)CN1CCN(C2c3ccccc3-c3ccccc32)CC1 0.8
CCOP1(=O)C=C(C(C)(C)C)OC1c1ccc(F)cc1 (centres undefined) -0.203
COc1cccc(-c2nn(C)c3sc(C(=O)N4CCN(c5ccccc5)CC4)cc23)c1 -0.654
CCOC(=O)c1c(N)c(C#N)nn1-c1ccccc1C(=O)OC -0.00838
COc1ccc(C(c2nnnn2C2CCCCC2)N2CCN(c3ccccc3F)CC2)cc1 (centres undefined) -0.721
CN(C)c1ccc(NC(=O)c2ccncc2)c2ccccc12 0.268
